The sample as a whole holds a higher share of hits than the screen did.
Pf Dd2 inh: inhibitors of Plasmodium falciparum Dd2 growth. P. falciparum Dd2 growth, SYBR Green, 72 h. Potency, µM (doses to about 28.9 µM), actives largely listed as inhibitors. AID 1347417. 120,000 compounds, 4.3% hits; active = well fitted inhibition curve with a large enough effect; note: nearly all actives have a fitted effect of over 65% in size
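Infected erythrocytes (Dd2, 0.3% parasitemia, 2.5% hematocrit final) are added to compound in RPMI-1640/Albumax II medium, grown 72 h at 37C in low oxygen, then lysed with saponin/Triton-X containing SYBR Green and read by fluorescence.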
Each line names hits and unclear results; the compound was inactive in the other large screens.

CCCNC(=O)CSc1nc(-c2ccc(OC)cc2)cc(C(F)(F)F)n1	none
Cc1cccc(C)c1NC(=O)C1CCN(S(=O)(=O)c2cccc3nsnc23)CC1	none
O=C(c1ccc(C(F)(F)F)cc1)N1CCC(c2nn(-c3ccc(F)cc3)c(=O)[nH]2)CC1	none
CC(=O)NCC1(COc2cccnc2)C[C@@H](O)[C@@H](O)C1 (stereo not given in full)	none
COc1cccc(C(=O)NC2CCN(c3cc(C(F)(F)F)nc(C)n3)CC2)c1	none
COCc1nc(C2CCCN(C(=O)c3cc(OC)cc(OC)c3)C2)no1 (stereo not given)	none
CNc1ccc(-c2noc([C@@H]3CCCN3Cc3cnc4ccccc4c3)n2)cn1	none
Cc1nnnn1CC(=O)N1CCCC(c2ccccc2)(c2ccccc2)C1	none
CN1CCC(NC(=O)Cc2c[nH]c3ncc(-c4ccccc4)cc23)CC1	none
O=C(NCCc1noc(-c2ccncc2)n1)c1ccccc1F	none
Cc1ccc(-c2c(C(=O)NCc3ccc(F)cc3)oc(=O)c3ccccc23)cc1	none
CCc1ccc(NC(=O)N2CCc3c(c4ccccc4n3C)C2)cc1	none
COc1ccc(-c2cn3c(n2)sc2cc(C(=O)NCc4ccccc4)ccc23)cc1	none
Cc1nnc([C@@H]2CC(F)(F)CN2C(=O)c2ccco2)o1	none
CCS(=O)(=O)c1ncc(Cl)c(C(=O)N(Cc2ccccc2)Cc2ccco2)n1	none
COc1ccc2c(c1)c(=O)c(C(=O)c1ccc(Cl)cc1)cn2CC(=O)Nc1ccc2c(c1)OCCO2	Pf Dd2 inh 11µM
COc1ccc([S+](=O)([O-])c2nnn3c2nc(NCc2ccncc2)c2ccccc23)cc1	none
CCNC(=O)N1CCCC(Cc2ncc(C)n2CC2CC2)C1 (stereo not given)	none
Cc1ccc(S(=O)(=O)c2nc(-c3cccc(C)c3)oc2N2CCN(c3ccccc3)CC2)cc1	Pf Dd2 inh 10µM
CC(C)C(=O)N1CCCC(Cc2nc(C3CCOCC3)no2)C1 (stereo not given)	none
COc1cccc(NC(=O)NC[C@@H]2C=C(C)[C@H](CC(=O)N3CCOCC3)C[C@H]2C(C)C)c1	none
Cc1cnc(CC2CCCN(C(=O)Cc3ccccc3)C2)n1C(C)C (stereo not given)	Pf Dd2 inh 4.5µM
CN1CCCC2(Cc3ccccc3CN(C(=O)c3ccccc3)C2)C1 (stereo not given)	none
COc1ccc(Cl)cc1NC(=O)Cn1nnc(C(=O)NCc2cccs2)c1N	none
c1ccc(-n2cc(CN3CCN(c4nc5ccccc5o4)CC3)nn2)cc1	none
O=C(c1ccc[n+]([O-])c1)N1CCOC(CC(c2ccccc2)c2ccccc2)C1 (stereo not given)	none
COc1ccccc1N1CCN(C(=O)C[C@@H]2O[C@H](CNC(=O)c3cccc(F)c3)[C@@H](O)[C@H]2O)CC1	none
COc1ccc(C2Cn3nnc(C(=O)N4CCC(C(=O)NC5CC5)CC4)c3CO2)cc1 (stereo not given)	none
CCN1C(=O)CCN(C(=O)c2c(C)noc2C)CC12CCOCC2	none
COc1ccc(CN2CCc3nc(C(=O)NCCOc4ccccc4)oc3CC2)cn1	none
CCOC(=O)c1c(C)[nH]c(CCC(=O)NCc2ccc(F)cc2)c1C	none
O=C(c1ccco1)N1C[C@@H](CO)[C@H](c2ccncc2)C1	none
COc1ccc(-c2nnc3n2CCN(C(=O)c2ccc(F)cc2)C3)cc1	none
COCc1nc(NCCCc2c(C)noc2C)cc(C2CC(N)C2)n1 (stereo not given)	none
COCC(=O)NCC(=O)N1CCCCCNC(=O)CC1c1ccccc1 (stereo not given)	none
Cc1cnc(C(=O)NC2C[C@H]3CC[C@@H](C2)N3C(=O)c2cc(F)ccc2F)cn1 (stereo not given in full)	none
CN(C)CCNC(=O)c1cc2c(n1C)CCN(Cc1ccccc1)C2	Pf Dd2 inh 13µM
Cc1cnc(CC2CCN(C(=O)Nc3ccccc3F)C2)n1C(C)C (stereo not given)	none
COc1cc(OC)cc(-c2onc(C)c2C(=O)NCCc2ccc(F)cc2)c1	none
CS(=O)(=O)c1ccc(CN2CC[C@@H](c3ccc4ccccc4c3)[C@H](O)C2)cc1	none
CCOc1ccc(CN2CCc3nc(N4CCN(c5ccccn5)CC4)ncc3C2)cc1OC	none
Cc1cn2nc(C(=O)NCc3ccc(C(C)C)cc3)cc2c(N2CCCC2)n1	none
O=C(CC1C(=O)NCCN1Cc1ccc(-c2ccccc2)cc1)NCc1ccco1 (stereo not given)	none
CN1CCOC[C@H]1c1ncc(-c2ccc(F)cc2F)[nH]1	none
CCCN1C(=O)CC[C@H]2CN(C(=O)c3ccc4sccc4c3)CC[C@H]21	none
Cc1ccc(N2CCN(S(=O)(=O)c3cc(Br)cc4c3N(C(=O)C3CC3)CC4)CC2C)cc1 (stereo not given)	none
CCOCCOC1CCN(C(=O)c2sccc2C)CC1	none
Fc1ccc(Nc2c(-c3ccccn3)nc3ccc(Cl)cn23)cc1	Pf Dd2 inh 8.91µM
CN(C)S(=O)(=O)N1CCCC(c2nc(-c3cnccn3)no2)CCNC(=O)CC1 (stereo not given)	none
COc1ccc(NC(=O)Cn2cc(S(=O)(=O)c3ccc(C)cc3)c(=O)c3ccccc32)cc1OC	none
CNc1cc(C)nc(N2C[C@H](NC(=O)C3CCOCC3)[C@@H](C3CC3)C2)n1	none
COc1ccccc1N1CCN(c2ncc3c(n2)CCN(Cc2ccccc2C)C3)CC1	none
COc1cccc(-c2nc3c(c(SCC(=O)Nc4cc(C)ccc4C)n2)Cc2c(CO)cnc(C)c2O3)c1	none
CC(C)c1ccccc1NC(=O)CN1C(=O)NC2(CCOCC2)C1=O	none
Cc1noc([C@H]2CCN(C(=O)NCc3ccc(F)cc3)C[C@H]2NC(=O)C2CCOCC2)n1	none
COc1cccc(C(=O)Nc2nc3ccc(S(=O)(=O)N4CCCC4)cc3s2)c1	none
COc1ccc(CNC(=O)c2c(C)noc2-c2cccs2)cc1	none
COCC(=O)NC1CCC12CCN(Cc1ccc(F)c(F)c1)CC2 (stereo not given)	none
N#Cc1cccc(-c2ccnc(N[C@H]3CO[C@H]4[C@@H]3OC[C@H]4OC(=O)Nc3cccc4ccccc34)n2)c1	Pf Dd2 inh 11µM
O=C1NC2(CCN(C(=O)c3ccccc3)CC2)COc2ccccc21	none
CC(=O)Nc1ccc(N(C(=O)Cn2nnc3ccccc32)C(C(=O)NCc2ccccc2)c2ccc(C)cc2)cc1 (stereo not given)	Pf Dd2 inh 11.2µM
Cc1nnc(N2CCC(C(=O)NCc3cccc(Cl)c3)CC2)c2nn(-c3ccccc3)c(C)c12	none
O=C(O)C1(Cc2ccccc2F)CCCN(c2ncnc3sccc23)C1 (stereo not given)	none
CN(C)c1ccc(C(=O)N2CCCC(COc3ccccc3C(=O)N3CCCC3)C2)cc1 (stereo not given)	Pf Dd2 inh 6.3µM
O=C(O)CC[C@@H]1CN(c2nnnn2-c2ccccc2)CC[C@@H]1N1CCOCC1	none
O=C(Nc1cc(F)c(F)c(F)c1)N1CC2CC(C1)[C@H]1CCCC(=O)N1C2 (stereo not given in full)	none
O=C(NCc1ccc(F)cc1)c1nc(-c2ccccc2)c2cnccn12	Pf Dd2 inh 4µM
Cc1ccc(-c2nc(C(=O)NCc3cccc(C)c3)no2)cc1	none
COC1C(=O)N(C2CCN(C(=O)c3cnccc3C)CC2)C12CCOCC2 (stereo not given)	none
O=C(Cc1cccc(Cl)c1)N1CCC(c2nn(Cc3ccccc3)c(=O)[nH]2)CC1	none
COc1ccc(/C=C/C(=O)Nc2ccc3nc4c(c(Nc5ccc(OC)c(OC)c5)c3c2)CCCC4)cc1	Pf Dd2 inh 2.24µM
CC(C(=O)NCC1CCOCC1)c1ccccc1 (stereo not given)	none
COc1ccc(-c2cn3cc(C(=O)N4CCCC4)nc3c(=O)n2CC2CC2)c(F)c1	Pf Dd2 inh 8.91µM
CCC(CC)CN1C[C@]23C=C[C@H](O2)C(C(=O)N(C)Cc2nccs2)C3C1=O (stereo not given in full)	none
COc1cccc(C2=CC(c3ccccc3F)n3c(nc4ccccc43)N2)c1 (stereo not given)	none
Cc1nc(N2CCC(NC(=O)c3cccnc3)CC2)cc(C(F)(F)F)n1	none
CN(CCc1nc2ccccc2[nH]1)C(=O)C1COc2ccccc2C1 (stereo not given)	none
